E coli growth-1 = blocks Escherichia coli growth; 330,000 tested, 0.21% active; OD600 absorbance (concentration not given with the values); OD600, 23 h; stronger effect = lower value; AID 1053175;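 active = OD600 absorbance below the run mean of sample wells minus 3.6 SD, in any replicate, cut at about 0.56 in these data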
Tat transport = inhibitors of E. coli Tat protein transport; 340,000 tested, 0.036% active; inhibition, % at 10 µM; AID 488895; E. coli MC4100 TorA-mCherry Tat export, fluorescence;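 active = mean replicate inhibition at least 50% and at least half of replicates individually reaching 50%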;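 also: exported cargo escapes ClpAP degradation while cytoplasmic cargo is degraded and loses fluorescence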
E coli growth-2 = counter-screen for AddAB inhibitors: E. coli growth inhibition | E. coli V3065 growth, OD600 absorbance, 18 h | inhibition, % at 11.9 µM | 330,000 tested, 0.27% active;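 active = inhibition above the campaign's mean inhibition across all tested compounds plus 3 SD, cut at about 9.9% in these data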;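 also: uninfected addAB+ strain grown without phage in ampicillin broth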
AddAB inh = less growth of phage-infected E. coli with AddAB | inhibition, % at 11.9 µM | 330,000 tested, 0.29% active | E. coli expressing H. pylori AddAB, absorbance growth; in the data active = inhibition above about 12%
phage Ecoli inh = E. coli growth loss with phage present; inhibition, % at 11.9 µM; 360,000 tested, 0.26% active; growth absorbance; in the data active = inhibition above about 11%
AddAB confirm = growth loss of T4-infected E. coli expressing H. pylori AddAB, confirmed; 880 tested, 64% active; inhibition, % at 11.9 µM; E. coli V3065 expressing H. pylori AddAB, T4 phage, OD; T4 phage with gene 2 nonsense mutations; shares compounds with AddAB inh; AID 488942;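 active = mean inhibition above a set limit taken from the earlier primary screen, cut at about 13% in these data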;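 also: higher means less bacterial growth since AddAB block lets phage replicate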
RecBCD counter = counter-screen: growth loss of RecBCD+ E. coli with mutant T4 phage; shares compounds with AddAB inh; inhibition, % at 11.9 µM; AID 488955; E. coli V66 + mutant T4 phage, OD growth; 880 tested, 73% active;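 active = mean inhibition above the mean of solvent-only control wells plus 3 SD, cut at about 4% in these data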;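 also: optical density read after an 18 h incubation at 37 °C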
Bact viability = counter-screen for AddAB inhibitors: inhibitors of bacterial viability. inhibition, % at 11.9 µM. shares compounds with AddAB inh. absorbance (AddAB counterscreen). 880 tested, 35% active; in the data active = inhibition above about 25%
RecBCD conf = confirmation: growth loss of phage-infected RecBCD+ E. coli (RecBCD inhibitor screen) | shares compounds with phage Ecoli inh | AID 651982 | 890 tested, 45% active | inhibition, % at 11.9 µM | E. coli V66 + T4 2- phage, growth OD;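 active = mean inhibition over triplicates exceeding the hit threshold derived in the original primary screen, cut at about 11% in these data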
Ecoli viability = inhibits E. coli viability, flagging RecBCD hits as nonselective; shares compounds with phage Ecoli inh; absorbance (OD) growth; inhibition, % at 11.9 µM; 890 tested, 29% active; in the data active = inhibition above about 20%;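 also: E. coli strain V66 grown with compound alone and no phage infection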
AddAB phage OD = growth loss of phage-infected AddAB E. coli, RecBCD counter-screen. shares compounds with phage Ecoli inh. E. coli expressing H. pylori AddAB + T4 phage, OD growth; gene 2 mutant T4, recBCD-deleted host. inhibition, % at 11.9 µM. 890 tested, 45% active;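 active = mean inhibition above the solvent-only control wells' mean plus 3 SD, cut at about 22% in these data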;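 also: higher means less bacterial growth from phage killing when AddAB is blocked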
Numbers stand for hits; 0 = inactive; - = no result given. This is a sample that favours compounds with a hit; in the whole collection about 0.5% have one here.

SMILES	E coli growth-1	Tat transport	E coli growth-2	AddAB inh	phage Ecoli inh	AddAB confirm	RecBCD counter	Bact viability	RecBCD conf	Ecoli viability	AddAB phage OD
COc1ccc(N2CCN(C(=NS(=O)(=O)c3ccccc3)Nc3nc(C)cc(C)n3)CC2)cc1	0	-	-	-	-	-	-	-	-	-	-
COc1cc(C(C)=NNC(=O)CSc2nnc(C)s2)ccc1O	0	-	-	-	-	-	-	-	-	-	-
COc1cccc(-c2cnc(C(O)c3ccc(F)cc3)[nH]2)c1 (stereo not drawn)	-	-	-	-	0	-	-	-	-	-	-
COc1ccc(-c2cc(N3CCCC3)n3ncnc3n2)cc1	0	0	19.8	16.6	14.4	21.0	14.1	0	0	0	0
CCOc1ccc(C=NNC(=O)COc2ccccc2-c2ccccc2)cc1	0	-	-	-	-	-	-	-	-	-	-
Oc1ccc(N=Nc2ccccc2-c2nn[nH]n2)c(O)c1	0	0	15	14	0	0	6.7	0	-	-	-
CC(=O)Nc1ccc(C(=O)OCC(=O)c2ccc(F)cc2)cc1	0	0	0	0	0	-	-	-	-	-	-
Cc1ccc(OCC(=O)c2c[nH]c3ccccc23)c([N+](=O)[O-])n1	0	0	20	23	0	46	6.8	42	-	-	-
O=C1c2ccccc2NC(c2ccc(-c3cccs3)o2)N1O (stereo not drawn)	0	0	0	0	0	-	-	-	-	-	-
Cc1onc(-c2ccccc2)c1C(=O)NC(=S)NNC(=O)c1ccccc1O	0	0	25	24	24	25	24	0	14	0	29
S=C(NCCCc1ccccc1)Nc1ccc(Cl)cc1	0	0	0	12	0	0	12	0	-	-	-
NC(=S)NN=Cc1ccc(-c2ccc(SC(F)F)cc2)o1	0	-	-	-	-	-	-	-	-	-	-
CCCCNC1=CC(=O)C(=O)c2ccccc21	0.418	0	25.2	29.4	20.6	31.7	9.9	0	12.6	0	22.1
S=C(NCCCc1ccccc1)Nc1ccccc1	0	0	-	-	0	-	-	-	-	-	-
O=C(N/N=C/c1c(O)ccc2ccccc12)c1cccc(C(F)(F)F)c1	-	0	22	28	18	14	17	0	0	0	0
CON=C1CCCc2c(C(=O)NN)sc(SC)c21	0	-	-	-	-	-	-	-	-	-	-
Fc1ccc(Nc2nnc(C(F)(F)F)s2)cc1Cl	0.435	0	15.9	14.2	14.5	17.1	19.5	0	0	0	0
NC(N)=NN=Cc1ccc(Cl)c(Cl)c1	0	-	-	-	-	-	-	-	-	-	-
CCOC(=O)c1c(-c2ccc(C)cc2)csc1N=CN(C)C	0	-	-	-	-	-	-	-	-	-	-
O=C(CSc1nc2ccccc2s1)Nc1ccc(N2CCOCC2)c(Cl)c1	0	0	12.2	21.4	15.6	18.9	11.7	0	0	0	24.4
CCN(CC)c1ccc(/C=N/NC(=O)c2cccc(S(=O)(=O)Nc3ccccc3OC)c2)c(O)c1	-	0	33	32	28	21	26	0	19	24	28
CCC(=O)NC(c1cccs1)c1cc(Cl)c2ccccc2c1O (stereo not drawn)	0	0	0	0	0	-	-	-	-	-	-
Cc1cc(C)c2c(N=NN(C)C)[nH]nc2n1	0	0	77.9	39.1	13.6	97.4	8.6	53.7	12.0	0	70.3
COC(=O)[C@@]1(Cc2ccc(OC)cc2)C2c3cc(C(=O)N4CCCC4)n(CC(O)CO)c3CC2CN1C(=O)c1ccccc1 (stereo partly drawn)	0	-	-	-	-	-	-	-	-	-	-
COc1ccc(NC(=O)N(C)CC2Oc3c(NC(=O)Cc4ccccc4)cccc3C(=O)N(C(C)CO)CC2C)cc1 (stereo not drawn)	0	-	-	-	-	-	-	-	-	-	-
SMILES	E coli growth-1	Tat transport	E coli growth-2	AddAB inh	phage Ecoli inh	AddAB confirm	RecBCD counter	Bact viability	RecBCD conf	Ecoli viability	AddAB phage OD
COc1ccc(N/N=C(/N=Nc2nc(C)cc(=O)[nH]2)c2ccccc2)cc1	-	0	20	19	22	24	20	0	14	0	0
CC(C)COc1ccc(Cc2cnc(N)nc2N)cc1	0.242	0	0	12.3	16.3	0	9.2	0	0	0	0
CC(=O)OCC1=C(C(=O)O)N2C(=O)C(NC(=O)COc3ccc(F)cc3)C2SC1 (stereo not drawn)	0	0	-	-	0	-	-	-	-	-	-
O=C(Cc1nnc(NC(=O)c2ccccc2)s1)NN=Cc1ccc(O)c(O)c1	0	-	-	-	-	-	-	-	-	-	-
Cc1cccc(NC(=O)c2ccc([N+](=O)[O-])o2)n1	0.531	0	38.0	30.3	16.1	100.1	12.8	40.5	0	0	61.5
CC1CN(C(C)CO)C(=O)c2cc(NC(=O)C3CCCCC3)ccc2OC1CN(C)S(=O)(=O)c1ccc(F)cc1 (stereo not drawn)	0	-	-	-	-	-	-	-	-	-	-
S=C1NCC(c2ccccc2)N1CC1CCCCC1 (stereo not drawn)	0	-	-	-	-	-	-	-	-	-	-
Cc1nc2ccccc2n1/N=C/c1ccc([N+](=O)[O-])o1	-	0	97.6	100.4	12.5	102.7	25.4	103.2	0	0	100.2
CC(C)CC(=O)Nc1ccccc1N1CCN(C(=O)c2ccccc2)CC1	0	0	0	0	0	-	-	-	-	-	-
CCOc1ccc(C(=O)Nc2ccc(N3CCN(C)CC3)cc2)cc1	0	0	0	0	0	-	-	-	-	-	-
Cc1cc(C)c2c(NC(=O)CCl)nn(C)c2n1	0	0	65	93	0	0	0	0	-	-	-
C[n+]1cccc2c(Br)ccc([O-])c21	0	0	0	0	0	-	-	-	-	-	-
C#CCOCCOCCOCCNc1nc(N2CCN(C(=O)C(CCCCN)n3cc(CCC(=O)O)nn3)CC2)nc(N2CCN(C(=O)C(C(C)CC)n3cc(CCCN=C(N)N)nn3)CC2)n1 (stereo not drawn)	0	-	-	-	-	-	-	-	-	-	-
CCOc1ccc(NC(=O)c2ccc(NC(=O)c3cn4c5c(c(N6CCN(C)CC6)c(F)cc5c3=O)OCC4C)cc2)cc1 (stereo not drawn)	0.067	88	97	95	99	100	100	99	103	104	104
O=c1cnnc(NN=Cc2c[nH]c3ccccc23)[nH]1	0	-	-	-	-	-	-	-	-	-	-
Nc1nc(=S)c2[nH]cnc2[nH]1	-	0	77.0	92.2	66.4	90.8	60.5	73.9	56.7	66.8	84.2
O=C(Cn1cc(C(=O)c2ccco2)c2ccccc21)Nc1ccccc1	0	0	16	17	0	0	11	0	-	-	-
O=C1c2ccccc2NC(c2ccc(-c3ccc(C(F)(F)F)cc3)o2)N1O (stereo not drawn)	0	0	21.1	17.4	14.9	17.1	7.7	0	0	0	0

Screening results deposited in PubChem BioAssay by several laboratories.
